Here are results for 16 compounds from PubChem BioAssay (NCATS).

Inconclusive results are not listed. Activity calls are given as the source filed them. Unless noted, the call rests on the fitted dose curve. Numbered stars: 1 amine (or outer) side, 2 acyl side, 3 side chain; on linkers, the order of the positions; unused ones are H or OH. Bridge positions count the residues as written; N and C are the ends. Square brackets hold non-standard residues; d marks the D form. Peptide text beside a SMILES is read from it. * marks the point of attachment. ξ: configuration not given here. ξhTyr(3S-OH,4S-OH,3'-OSO3H) = NC(C(=O)O)[C@H](O)[C@@H](O)c1ccc(O)c(OS(=O)(=O)O)c1; Orn(4R-OH,5R-OH) = O=C([C@H](C[C@@H](O)[C@@H](O)N[*:3])N[*:1])[*:2]; X2 = CCCCCOc1ccc(-c2cc(-c3ccc(C(=O)*)cc3)no2)cc1; X3 = C[C@H]1CN([*:1])C(C(=O)[*:2])[C@H]1O; ξGln(3R-OH) = NC(=O)C[C@@H](O)C(N)C(=O)O; ξPro(4R-OH) = O=C(O)C1C[C@@H](O)CN1; ξThr(3R) = C[C@@H](O)C(N)C(=O)O

Assay [1] can be described thus: Primary qHTS for inhibitors of SARS-S pseudo-typed particle cell entry (AID 1479145). Further: nearly all actives have a fitted effect of over 45% in size. On activity change, negative = inhibition: on the % scale 0 is the no-effect control and ±100 the full control effect.
Assay [2] is described as follows: Primary qHTS for Huh7 cytotoxicity: counterscreen for inhibitors of MERS-S pseudotyped particle cell entry (AID 1479147). Conditions: outcome: dose series up to 57.1 µM unless noted. For orientation: qHTS replaces the single test concentration by a dilution series.
Assay [3] in a line: Primary qHTS for inhibitors of MERS-S pseudo-typed particle cell entry (AID 1479149). Further: nearly all actives have a fitted effect of over 60% in size.
The nature of assay [4]: Primary qHTS for Vero E6 cytotoxicity: counterscreen for inhibitors of SARS-S pseudo-typed particle cell entry (AID 1479150). To be noted: outcome: dose series up to 57.1 µM unless noted.
Assay [5] is described as follows: Cytotoxicity counterscreen for inhibitors of SARS-CoV-2 cell entry (AID 1645845). Further: nearly all actives have a fitted effect of over 50% in size. The method, boiled down:
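48 h compound treatment (after 1 h preincubation), HEK293-ACE2 cells, 37 C/5% CO2; ATP luminescence endpoint; normalized to cell wells and media blanks.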
In general terms: The purpose of a counterscreen is to sort out artefacts and off-target activity.

Assay [6] in a line: Primary qHTS to identify inhibitors of SARS-CoV-2 cell entry (AID 1645846). Further: nearly all actives have a fitted effect of over 45% in size. To be noted: activity change, negative = inhibition: at 57.1 µM (top of the series) unless noted. The method, boiled down:
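HEK293-ACE2 (Expi293F, stable hACE2), 1500 cells/well, o/n 37C; cpd 23 nL pin, 1 h; MLV-PP w/ SARS-CoV-2-S (Wuhan-Hu-1, Δ19 C-term); 48 h 37C; Bright-Glo luminescence; normalized vs S-PP and bald PP.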

In assay [7] the test system is CRL-7250. The assay can be described thus: qHTS assay to identify novel small-molecules to repurpose for Merkel cell carcinoma treatment (AID 1296009; active means well fitted inhibition curve with a large enough effect; further: nearly all actives have a fitted effect of over 60% in size). To be noted: MCC and control cell lines, CellTiter-Glo viability, 72 h; series mostly up to 92 µM. In short, it runs like this: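 72 hr, 37 degree celsius; NPC 8-pt / MIPE 11-pt dose response; compound pinned in DMSO; CellTiter-Glo, 10 min RT, luminescence; normalized to no-cell and DMSO controls.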

Assay [8] can be described thus: Confirmatory qHTS for VERO E6 Cytotoxicity Assay: Counterscreen for SARS-CoV-2 CPE Assay (AID 1508605). Further: nearly all actives have a fitted effect of over 60% in size. Further: potency means the concentration at half of the fitted maximal effect. On activity change, negative = cytotoxic: on the % scale 0 is the no-effect control and ±100 the full control effect.
The nature of assay [9]: Confirmatory qHTS for activators (rescue) of SARS-CoV-2 Cytopathic Effect (CPE) (AID 1508606). Further: nearly all actives have a fitted effect of over 70% in size. Further: potency means the concentration at half of the fitted maximal effect.
Assay [10] can be described thus: qHTS for inhibitors of Rabies Virus screened against the NCATS CANVASS Library (AID 1347402). Further: 0% is about no effect.
Assay [11] can be described thus: qHTS for Inhibitors of the Functional Ribonucleoprotein Complex (vRNP) of Lassa (LASV) Arenavirus: Viability assay - alamar blue signal for LASV Primary Screen (AID 1347083; calls by dose curve; tested in HEK293 reporter line; further: potency means the concentration at half of the fitted maximal effect; nearly all actives have a fitted effect of over 80% in size).
A short description of assay [12]: qHTS for Inhibitors of the Functional Ribonucleoprotein Complex (vRNP) of Lymphocytic Choriomeningitis Arenaviruses (LCMV): Viability assay - alamar blue signal for LCMV Primary Screen (AID 1347085; calls by dose curve; tested in HEK293 reporter line; further: potency means the concentration at half of the fitted maximal effect; nearly all actives have a fitted effect of over 80% in size).
Assay [13] can be described thus: VSVG counterscreen qHTS to identify inhibitors of SARS-CoV-2 cell entry (AID 1645847). Further: nearly all actives have a fitted effect of over 65% in size. Further: potency means the concentration at half of the fitted maximal effect. On activity change, negative = inhibition: on the % scale 0 is the no-effect control and ±100 the full control effect. The method, boiled down:
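Expi293F/hACE2 cells, overnight plating; cpd 1 h, 37C/5% CO2; + VSV-G PP (MLV pseudotyping), 48 h; supernatant removed, Bright-Glo luciferase read. Norm: VSV-G PP and bald PP wells.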

On to `CCOc1nc2cccc(C(=O)OCc3oc(=O)oc3C)c2n1Cc1ccc(-c2ccccc2-c2noc(O)n2)cc1`, for which the Potency result in [1], in assay [3], in assay [5] and in [7] was “inactive” throughout. The compound was classed as inactive in [2] and in [4]. Also, in assay [6], the activity change, negative = inhibition is -28.5%.

Take `COc1ccccc1OCCN1CC(COc2cccc3[nH]c4ccccc4c23)OCC1=O` (stereo unspecified): the Potency result in assay [8], in assay [9] and in assay [7] was “inactive” throughout.

On to `CC1=C2C(=O)O[C@@H](c3ccoc3)[C@]2(C)CCC1`, for which the result in assay [10] was inactive. Besides, the Potency result in assay [7] was “inactive”.

`CCc1ccc(Cc2ccc3c(c2)[C@]2(OC3)O[C@H](CO)[C@@H](O)[C@H](O)[C@H]2O)cc1`: the Potency entry in assay [1], in assay [5] and in [7] was “inactive” throughout. For the same compound, the outcome in assay [2] and in assay [4] was inactive.

In the case of `Cn1nc(C(C)(C)C)cc1C(=O)N[C@@H](Cc1cccc(Cl)c1)C(=O)NCC#N`, the Potency result in assay [8] and in [7] was “inactive” throughout. For the same compound, the Potency in [9] was 224 nM (active).

As for `Nc1nc(=O)n([C@H]2C[C@H](O)[C@@H](CO)O2)cc1F`, the Potency is 769 nM (active) in [11], 1930 nM (active) in assay [12] and 13.6 nM (active) in assay [13]. Further, the Potency entry in [5] and in [7] was “inactive” throughout. The activity change, negative = inhibition in assay [6] is -95.3%.

As for `CCN(CC)CCOCCOC(=O)C(CC)(CC)c1ccccc1`, the outcome in assay [2] and in [4] was inactive. Besides, the Potency result in assay [5], in assay [13] and in assay [7] was “inactive” in each case.

Turning to `CCC(=O)c1cc(-c2ccc(Cl)cc2)n(-c2ccc(S(N)(=O)=O)cc2)c1C`, the Potency result in assay [8], in assay [9] and in [7] was “inactive” throughout.

Regarding `C[C@@H]1O[C@@H](O[C@H]2[C@H](OC(=O)[C@]34CCC(C)(C)C[C@H]3C3=CCC5[C@@]6(C)CC[C@H](O[C@@H]7O[C@H](CO[C@@H]8OC[C@H](O)[C@H](O)[C@H]8O)[C@@H](O)[C@H](O)[C@H]7O)C(C)(C)C6CC[C@@]5(C)[C@]3(C)C[C@H]4O)OC[C@@H](O)[C@@H]2O)[C@H](O)[C@H](O[C@@H]2OC[C@](O)(CO)[C@H]2O)[C@H]1O[C@@H]1OC[C@H](O)[C@H](O[C@@H]2OC[C@@H](O)[C@H](O)[C@H]2O)[C@H]1O` (stereo partly specified), the Potency in assay [8] was 1910 nM (active). Moreover, in assay [7], the outcome was “inactive [at 9.27 µM]”.

Regarding `CCCCCOc1ccc(-c2cc(-c3ccc(C(=O)N[C@H]4C[C@@H](O)[C@@H](O)NC(=O)C5[C@@H](O)[C@@H](C)CN5C(=O)C([C@H](O)CC(N)=O)NC(=O)C([C@H](O)[C@@H](O)c5ccc(O)c(OS(=O)(=O)O)c5)NC(=O)C5C[C@@H](O)CN5C(=O)C([C@@H](C)O)NC4=O)cc3)no2)cc1` (stereo partly drawn) (X2-[Orn(4R-OH,5R-OH)][ξThr(3R)][ξPro(4R-OH)][ξhTyr(3S-OH,4S-OH,3'-OSO3H)][ξGln(3R-OH)][X3]; lactam 1-C), the Potency result in assay [1], in [3], in assay [5] and in [7] was “inactive” each time. In [2], the outcome was “inactive [at 26.4 µM]”. Further, the result in [4] was inactive.

As for `COc1ccc2c3c1O[C@H]1C[C@@H](O)C=C[C@@]31CCN(C)C2`, the Potency result in assay [1], in assay [3], in assay [5], in [6] and in [7] was “inactive” in each case. The outcome in [2] and in [4] was inactive.

Turning to `C[C@@H]1O[C@@H](O[C@H]2[C@H](OC(=O)[C@]34CCC(C)(C)C[C@H]3C3=CCC5[C@@]6(C)C[C@H](O)[C@H](O[C@@H]7O[C@H](CO)[C@@H](O)[C@H](O)[C@H]7O)[C@@](C)(CO)C6[C@H](O)C[C@@]5(C)[C@]3(C)C[C@H]4O)OC[C@H](O)[C@@H]2O)[C@H](O)[C@H](O)[C@H]1O[C@@H]1OC[C@@H](O)[C@H](O[C@H]2OC[C@](O)(CO)[C@H]2O)[C@H]1O` (stereo partly specified), in [8], the activity change, negative = cytotoxic is -21.6% [at 3.67 µM] (inactive). Besides, the outcome in assay [7] is “inactive [at 9.27 µM]”.

For `CC(=O)O[C@]1(C(C)=O)CC[C@H]2[C@@H]3C=C(Cl)C4=CC(=O)[C@@H]5C[C@H]5[C@]4(C)[C@@H]3CC[C@@]21C`, the Potency in assay [12] is 24300 nM (active). Moreover, the Potency entry in assay [7] was “inactive”.

As to `Cn1ncc2cc(-c3cnc(N)c(Cl)c3N3CCC4(CCNC4=O)CC3)ccc21`, the Potency in [9] was 2820 nM (active). Moreover, the Potency result in assay [5] and in [7] was “inactive” in each case.

Turning to `CN1CCC(c2cn(C)c3ccc(OS(=O)(=O)c4c(F)cccc4F)cc23)CC1`, the Potency result in assay [8] and in [7] was “inactive” in each case. Moreover, the Potency in [9] was 11200 nM (active).

Consider `COc1ccc(CN2CCN(CCCSc3cc(C(C)(C)C)c(O)c(C(C)(C)C)c3)CC2)c(OC)c1OC`, for which the Potency result in assay [8] is “inactive”. Also, the outcome in assay [7] was “inactive [at 9.27 µM]”.
